Measured values reported in PMC5540273 (PLoS ONE, 2017).
Values joined by “and” are separate entries in the source; they are usually repeats but may differ in a detail not shown here. Identical values can stand only once. Like-named read-outs stand apart in the source and are kept apart here.

Key:
TLK2 = conditions: concentration: 1 μM, replicates: in singlicate, n = 1
TNIK = conditions: concentration: 1 μM, replicates: in singlicate, n = 1
TNK1 = conditions: concentration: 1 μM, replicates: in singlicate, n = 1
TNK2 = conditions: concentration: 1 μM, replicates: in singlicate, n = 1
TNNI3K = conditions: concentration: 1 μM, replicates: in singlicate; n = 1
TRKA = test system: T1, TRKA; conditions: concentration: 1 μM, replicates: in singlicate; n = 1
T1 construct: gene NTRK1

TRKB = conditions: concentration: 1 μM, replicates: in singlicate, n = 1
TRKC = test system: T2, TRKC; conditions: concentration: 1 μM, replicates: in singlicate, n = 1
T2 construct: gene NTRK3

TRPM6 = conditions: concentration: 1 μM, replicates: in singlicate, n = 1
TSSK1B = conditions: concentration: 1 μM, replicates: in singlicate; n = 1
TSSK3 = conditions: concentration: 1 μM, replicates: in singlicate, n = 1
TTK = conditions: concentration: 1 μM, replicates: in singlicate, n = 1
TXK = conditions: concentration: 1 μM, replicates: in singlicate, n = 1
[1] = test system: TYK2(JH1domain-catalytic); conditions: concentration: 1 μM, replicates: in singlicate, n = 1
[2] = test system: TYK2(JH2domain-pseudokinase); conditions: concentration: 1 μM, replicates: in singlicate, n = 1
TYRO3 = conditions: concentration: 1 μM, replicates: in singlicate, n = 1
ULK1 = conditions: concentration: 1 μM, replicates: in singlicate, n = 1
ULK2 = conditions: concentration: 1 μM, replicates: in singlicate, n = 1
ULK3 = conditions: concentration: 1 μM, replicates: in singlicate, n = 1
VEGFR2 = test system: T3, VEGFR2; conditions: concentration: 1 μM, replicates: in singlicate, n = 1
T3 construct: gene KDR
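Note: KINOMEscan kinase panel screen.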

In the case of `Cl.Oc1cccc(Nc2ccnc3cc(-c4ccncc4)ccc23)c1` [GW494601], the “%Inh” value (TLK2) is reported as 9%, the “%Inh” value (TNIK) is reported as 86% and the “%Inh” value (TNK1) is reported as 72%. The “%Inh” value (TNK2) was 16%, the “%Inh” value (TNNI3K) was 33% and the “%Inh” value (TRKA) was 68%. For the same compound, the “%Inh” value (TRKB) was 11%, the “%Inh” value (TRKC) was 25% and the “%Inh” value (TRPM6) was 0%. The “%Inh” value (TSSK1B) was 0%, the “%Inh” value (TSSK3) was 6% and the “%Inh” value (TTK) was 39%. The “%Inh” value (TXK) was 97.6%, the “%Inh” value [1] was 93.1% and the “%Inh” value [2] was 49%. The “%Inh” value (TYRO3) was 82%, the “%Inh” value (ULK1) was 0% and the “%Inh” value (ULK2) was 0%. For the same compound, the “%Inh” value (ULK3) was 31% and the “%Inh” value (VEGFR2) was 95.4%.

For `Cc1cccc(Cn2ccn3c(=O)cc(N4CCOCC4)nc23)c1` [GSK2297542], the “%Inh” value (TLK2) was 5%, the “%Inh” value (TNIK) was 0% and the “%Inh” value (TNK1) was 0%. The “%Inh” value (TNK2) was 23%, the “%Inh” value (TNNI3K) was 2% and the “%Inh” value (TRKA) was 0%. For the same compound, the “%Inh” value (TRKB) was 0%, the “%Inh” value (TRKC) was 12% and the “%Inh” value (TRPM6) was 33%. For the same compound, the “%Inh” value (TSSK1B) was 0%, the “%Inh” value (TSSK3) was 17% and the “%Inh” value (TTK) was 62%. The “%Inh” value (TXK) was 0%, the “%Inh” value [1] was 0% and the “%Inh” value [2] was 26%. The “%Inh” value (TYRO3) was 8%, the “%Inh” value (ULK1) was 2% and the “%Inh” value (ULK2) was 0%. For the same compound, the “%Inh” value (ULK3) was 10% and the “%Inh” value (VEGFR2) was 0%.

In the case of `O=c1cc(N2CCOCC2)nc2n(Cc3cccc(Cl)c3Cl)c(C3CC3)nn12` [GSK2358994], the “%Inh” value (TLK2) is reported as 0%, the “%Inh” value (TNIK) is reported as 10% and the “%Inh” value (TNK1) is reported as 0%. For the same compound, the “%Inh” value (TNK2) was 5%, the “%Inh” value (TNNI3K) was 0% and the “%Inh” value (TRKA) was 1%. The “%Inh” value (TRKB) was 0%, the “%Inh” value (TRKC) was 0% and the “%Inh” value (TRPM6) was 0%. For the same compound, the “%Inh” value (TSSK1B) was 0%, the “%Inh” value (TSSK3) was 0% and the “%Inh” value (TTK) was 0%. The “%Inh” value (TXK) was 7%, the “%Inh” value [1] was 11% and the “%Inh” value [2] was 0%. For the same compound, the “%Inh” value (TYRO3) was 35%, the “%Inh” value (ULK1) was 0% and the “%Inh” value (ULK2) was 10%. For the same compound, the “%Inh” value (ULK3) was 0% and the “%Inh” value (VEGFR2) was 0%.

With `O=C(NOCC1CC1)c1ccc(F)c(F)c1Nc1ccc(I)cc1Cl` the “%Inh” value (TLK2) was 0%, the “%Inh” value (TNIK) was 2% and the “%Inh” value (TNK1) was 26%. For the same compound, the “%Inh” value (TNK2) was 0%, the “%Inh” value (TNNI3K) was 0% and the “%Inh” value (TRKA) was 0%. The “%Inh” value (TRKB) was 0%, the “%Inh” value (TRKC) was 0% and the “%Inh” value (TRPM6) was 0%. The “%Inh” value (TSSK1B) was 0%, the “%Inh” value (TSSK3) was 0% and the “%Inh” value (TTK) was 0%. For the same compound, the “%Inh” value (TXK) was 0%, the “%Inh” value [1] was 0% and the “%Inh” value [2] was 0%. For the same compound, the “%Inh” value (TYRO3) was 0%, the “%Inh” value (ULK1) was 0% and the “%Inh” value (ULK2) was 0%. For the same compound, the “%Inh” value (ULK3) was 0% and the “%Inh” value (VEGFR2) was 0%.

With `COc1cc2ncn(-c3cc(OCc4sccc4Cl)c(C(N)=O)s3)c2cc1OC` [GSK448459] the “%Inh” value (TLK2) was 0%, the “%Inh” value (TNIK) was 74% and the “%Inh” value (TNK1) was 0%. The “%Inh” value (TNK2) was 24%, the “%Inh” value (TNNI3K) was 0% and the “%Inh” value (TRKA) was 47%. For the same compound, the “%Inh” value (TRKB) was 25%, the “%Inh” value (TRKC) was 14% and the “%Inh” value (TRPM6) was 0%. The “%Inh” value (TSSK1B) was 1%, the “%Inh” value (TSSK3) was 10% and the “%Inh” value (TTK) was 5%. For the same compound, the “%Inh” value (TXK) was 0%, the “%Inh” value [1] was 22% and the “%Inh” value [2] was 19%. The “%Inh” value (TYRO3) was 0%, the “%Inh” value (ULK1) was 17% and the “%Inh” value (ULK2) was 0%. For the same compound, the “%Inh” value (ULK3) was 19% and the “%Inh” value (VEGFR2) was 0%.

`Cl.Cl.Cl.Fc1ccc(-c2ncn(C3CCNCC3)c2-c2ccnc(Nc3ccccc3)n2)cc1` [SB-238039] was tested, and the “%Inh” value (TLK2; 1 µM) was 13% and 0%, the “%Inh” value (TNIK; 1 µM) was 86% and 84% and the “%Inh” value (TNK1; 1 µM) was 58% and 12%. The “%Inh” value (TNK2; 1 µM) was 0% and 10%, the “%Inh” value (TNNI3K) was 0% and the “%Inh” value (TRKA) was 0%. The “%Inh” value (TRKB; 1 µM) was 18% and 16%, the “%Inh” value (TRKC; 1 µM) was 67% and 0% and the “%Inh” value (TRPM6; 1 µM) was 6% and 0%. The “%Inh” value (TSSK1B) was 0%, the “%Inh” value (TSSK3; 1 µM) was 19% and 5% and the “%Inh” value (TTK; 1 µM) was 15% and 3%. The “%Inh” value (TXK; 1 µM) was 3% and 0%, the “%Inh” value ([1]; 1 µM) was 35% and 0% and the “%Inh” value ([2]; 1 µM) was 18% and 0%. The “%Inh” value (TYRO3; 1 µM) was 0% and 12%, the “%Inh” value (ULK1; 1 µM) was 28% and 6% and the “%Inh” value (ULK2; 1 µM) was 21% and 29%. For the same compound, the “%Inh” value (ULK3; 1 µM) was 24% and 26% and the “%Inh” value (VEGFR2; 1 µM) was 0% and 9%.

`O=C1Cc2cc(Nc3nc(NCc4cccc(S(=O)(=O)C(F)(F)F)c4)ncc3C(F)(F)F)ccc2N1` was tested, and the “%Inh” value (TLK2) was 3%, the “%Inh” value (TNIK) was 0% and the “%Inh” value (TNK1) was 0%. For the same compound, the “%Inh” value (TNK2) was 10%, the “%Inh” value (TNNI3K) was 0% and the “%Inh” value (TRKA) was 17%. For the same compound, the “%Inh” value (TRKB) was 0%, the “%Inh” value (TRKC) was 10% and the “%Inh” value (TRPM6) was 0%. The “%Inh” value (TSSK1B) was 19%, the “%Inh” value (TSSK3) was 9% and the “%Inh” value (TTK) was 0%. For the same compound, the “%Inh” value (TXK) was 4%, the “%Inh” value [1] was 25% and the “%Inh” value [2] was 0%. For the same compound, the “%Inh” value (TYRO3) was 3%, the “%Inh” value (ULK1) was 3% and the “%Inh” value (ULK2) was 26%. The “%Inh” value (ULK3) was 12% and the “%Inh” value (VEGFR2) was 0%.
